Measurements: PubChem BioAssay AID602477 (National Center for Advancing Translational Sciences (NCATS), 2012)
Results filed as inconclusive are left out. Values without a mark were called inactive. Activity calls are given as the source filed them. Calls follow the shape of the dose curve; as a rule, active = well fitted activation curve with a large enough effect; inconclusive = small, poorly fitted or top-dose-only effect; inactive = no such curve, though single readings can be large or run the other way.

Assay: FLuc inhibitory activity for the follow-up compounds in a cell-based assay to assess the activity of miR-21
Conditions: HeLa miR-21-FLuc reporter, luciferase luminescence, 48 h; series mostly up to 38.3 µM; activity change, positive = activation: at the top concentration
From the text: NCGC Assay Overview: Firefly (Photinus pyralis) luciferase is one of the most commonly used transcriptional reporters. It is considered one of the more dynamically responsive reporters - that is, responsive to changes in reporter transcription - as it requires no post-translational modifications and is enzymatically active directly after protein synthesis (Wood, 1998). With no endogenous expression in mammalian cells and without the requirement of external excitation, it offers very little background signal, thus generally providing excellent signal to background for most assays. Previous profiling work to determine the prevalence of compounds that affect FLuc enzymatic activity (PubChem AID 411) identified that ~3% of the MLSMR library (then at ~72K) inhibited FLuc (Auld et al., 2008). […] Of the compounds identified in this profile that inhibited FLuc, 151 compounds were selected for further analysis, in an effort to better understand their mode of inhibiting FLuc. The assay described here was to determine the activity of the compounds in a cell-based firefly luciferase reporter gene assay originally designed to identify antagonists of miR-21. Compounds that inhibit miR-21 or compounds that stabilize FLuc intracellularly are identified as active compounds in the assay.
NCGC Assay Protocol Summary: Reagents: In-house detection reagent: 300mM Tris-HCl, 300mM Trizma base, 300mM MgCl, 1% Triton-X100, 5mM DTT, 500uM Coenzyme A trilithium salt (Sigma #C3019),450uM ATP (Sigma #A7699), 1mM D-luciferin sodium salt monohydrate (Biosynth #L8240) HeLa cells stably expressing firefly luciferase (FLuc) under the control of a CMV promoter (upstream) and a miR-21 binding sequence directly downstream of the gene. These cells endogenously express miR-21. Control compounds used were two known firefly luciferase inhibitors (3-(5-(3-chlorophenyl)-1,2,4-oxadiazol-3-yl)benzoic acid and 5-(2-fluorophenyl)-3-phenyl-1,2,4-oxadiazole), and DMSO. Assay Summary: 6uL of HeLa miR-21-FLuc cells in assay buffer (DMEM, Invitrogen #21063-029; 10% FBS, HyClone #SH30071.03) were dispensed at 2000cells/well (3.3 x 10^5 cells/mL) into Greiner solid-white TC-treated 1536-well plates using a Multidrop Combi (Thermo Fisher Scientific). Plates were incubated for one hour at 37 degree Celsius, 95% humidity, 5% CO2. These assay plates were then treated with 23nL of compound or DMSO using a Kalypsys pin tool, which allows for delivery of a 12-point titration of each compound to the assay plate, with a final compound concentration ranging from approximately ~38uM to 0.2nM. Assay plates were then incubated for 48 hours. After incubation, plates were allowed to come to RT for one hour prior to delivery of 3uL of 3X luciferase detection reagent. After a 15 minute incubation to allow for cell lysis, luciferase activity was measured using a ViewLux CCD imager (PerkinElmer), with an average exposure time of 2-12 seconds.

Row | SMILES | Potency | activity change, positive = activation [%]
1 | COc1ccc2nc(NC(=O)CCc3nc(-c4ccccc4F)no3)sc2c1 | 2.52 µM (active) | –
2 | O=C(Nc1ccccc1C(=O)O)c1ccc(NC(=O)C2CCCCC2)cc1 | – | 13.7
3 | CCc1noc(C)c1C(=O)Nc1nc2ccc(OC)cc2s1 | 12.6 µM (active) | –
4 | Cc1ccc2nc(-c3ccc(NC(=O)CN4CCN(C(=O)c5ccco5)CC4)cc3)sc2c1 | 4.49 µM (active) | –
5 | Nc1ccc(-c2nc3cc(N)ccc3s2)cc1 | 2.25 µM (active) | –
6 | COc1cc(OC)cc(C(=O)Nc2ccc(-c3nc4ccccc4s3)c(C)c2)c1 | 11.3 µM (active) | –
7 | O=C(Cc1ccccc1)Nc1ccc(C(=O)Nc2ccccc2C(=O)O)cc1 | – | 10.4
8 | Cc1ccc2sc(-c3ccc(N)cc3)nc2c1 | 0.0504 µM (active) | –
9 | COc1ccc(-c2nc3ccccc3s2)cc1NC(=O)c1ccc(F)cc1 | 12.6 µM (active) | –
10 | COc1ccc(C(=O)Nc2nc3ccc(OC)cc3s2)cc1 | 2.83 µM (active) | –
11 | Cc1ccc2sc(-c3ccc(NC(=O)c4cc(-n5cnnc5)ccc4Cl)cc3)nc2c1 | 1.79 µM (active) | –
12 | CN(C)c1cccc(C(=O)Nc2ccc(-c3nc4ccccc4s3)cc2)c1 | 0.503 µM (active) | –
13 | COc1ccc(NS(=O)(=O)c2cccc(C(=O)Nc3ccccc3C(=O)O)c2)cc1 | – | 5.31
14 | COc1ccc2nc(NC(=O)c3ccc([N+](=O)[O-])o3)sc2c1 | 4.49 µM (active) | –
15 | COc1ccc(C(=O)Nc2ccccc2-c2nc3ccccc3s2)c(OC)c1 | 22.5 µM (active) | –
16 | Nc1cccc(-c2nc3ccc(N)cc3s2)c1 | 1.79 µM (active) | –
17 | O=C(Nc1cccc(-c2nc3ccccc3s2)c1)c1cc(-n2cnnc2)ccc1Cl | 4.49 µM (active) | –
18 | Cc1ccc(C(=O)O/N=C(\N)c2ccccn2)c(Cl)c1 | 0.0318 µM (active) | –
19 | O=C(Nc1ccc(-c2nc3ccccc3s2)cc1)C1=COCCO1 | 0.01 µM (active) | –
20 | COc1ccc2nc(NC(=O)c3cnccn3)sc2c1 | 0.2 µM (active) | –

Row | SMILES | Potency | activity change, positive = activation [%]
21 | O=C(Nc1cccc(-c2nc3ccccc3s2)c1)C1=COCCO1 | 12.6 µM (active) | –
22 | O=C(O)c1cccc(NC(=O)c2cccc(S(=O)(=O)N3CCc4ccccc43)c2)c1 | – | 18.1
23 | CCOc1ccc2nc(NC(=O)c3ccccc3)sc2c1 | 0.1 µM (active) | –
24 | C/C(=N\NC(=O)c1ccccc1NC(=O)c1ccc(Cl)cc1)c1ccncc1 | 0.0449 µM (active) | –
25 | CCOc1ccc2nc(NC(=O)c3cc([N+](=O)[O-])ccc3N3CCOCC3)sc2c1 | 5.04 µM (active) | –
26 | O=C(COC(=O)c1ccccc1[N+](=O)[O-])c1ccc2c(c1)OCO2 | 5.04 µM (active) | –
27 | O=C(Nc1ccccc1C(=O)O)c1ccc(NC(=O)C2CC2)cc1 | – | -13.5
28 | COc1ccc(C(=O)Nc2ccccc2C(=O)Nc2ccc(C(=O)O)cc2)cc1 | 8.95 µM (active) | –
29 | O=C(Nc1ccccc1-c1nc2ccccc2s1)c1ccc(Br)o1 | 22.5 µM (active) | –
30 | CCOc1ccc2nc(NC(=O)c3ccoc3C)sc2c1 | 0.1 µM (active) | –
31 | O=C(Nc1ccccc1C(=O)O)c1cccc(C(=O)Nc2ccccc2C(=O)O)c1 | – | 17.2
32 | CN(C)S(=O)(=O)c1ccc(C(=O)Nc2cccc(C(=O)O)c2)cc1 | – | 24.8
33 | COc1cccc(-c2nc3ccccc3s2)c1 | 0.252 µM (active) | –
34 | O=C(O)c1cccc(NC(=O)c2ccccc2NC(=O)c2ccccc2F)c1 | – | 1.45
35 | CC(C)CC(=O)Nc1cccc(C(=O)Nc2ccccc2C(=O)O)c1 | – | 9.15
36 | O=C(O)c1ccc(NC(=O)c2cc(S(=O)(=O)N3CCCCC3)c(Cl)cc2Cl)cc1 | – | 8.46
37 | COc1ccc(C(=O)Nc2ccccc2C(=O)Nc2ccccc2C(=O)O)cc1 | 8.95 µM (active) | –
38 | COc1ccc(C(=O)Nc2ccccc2C(=O)N/N=C/c2ccc(O)c(OC)c2)cc1 | – | -59.6
39 | O=C(Nc1ccccc1C(=O)O)c1cc(S(=O)(=O)Nc2cccc(F)c2)ccc1Cl | – | 3.69
40 | Cc1cccc(C(=O)Nc2ccc(-c3nc4ccccc4s3)cc2Cl)c1 | 12.6 µM (active) | –
